29 compounds from PubChem BioAssay (EPA / NIEHS) can be followed below.

Several values for one entry are separate records, joined by “and”; a condition that tells them apart may be missing. Equal values may be shown once. Results filed as inconclusive are left out. A structure can be active in one record and inactive in another. Activity calls are given as the source filed them. Rule for the calls: active = hit-call score of the fitted dose curve at least 0.9, where 1 is the maximum; inconclusive = response in the unintended direction; inactive = score below 0.9.

Chain of rat CYP2A2, Cyp2a2 (gene 24895) (P15149 whole entry, looked up): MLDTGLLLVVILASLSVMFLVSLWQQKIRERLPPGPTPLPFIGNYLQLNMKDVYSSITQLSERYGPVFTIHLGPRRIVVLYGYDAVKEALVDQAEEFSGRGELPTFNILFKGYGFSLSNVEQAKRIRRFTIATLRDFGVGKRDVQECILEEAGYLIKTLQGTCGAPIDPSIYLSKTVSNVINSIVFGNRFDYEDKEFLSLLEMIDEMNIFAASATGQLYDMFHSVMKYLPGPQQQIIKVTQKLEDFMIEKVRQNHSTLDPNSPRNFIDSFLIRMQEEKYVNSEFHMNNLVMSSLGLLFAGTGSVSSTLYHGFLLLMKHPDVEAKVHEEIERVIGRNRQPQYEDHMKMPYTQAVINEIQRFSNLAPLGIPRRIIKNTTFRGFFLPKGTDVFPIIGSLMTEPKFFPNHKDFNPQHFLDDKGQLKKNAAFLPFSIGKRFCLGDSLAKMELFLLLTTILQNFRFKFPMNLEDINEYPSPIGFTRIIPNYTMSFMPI
Chain of human Acetylcholinesterase (AChE), ACHE (gene 43) (P22303 whole entry, looked up): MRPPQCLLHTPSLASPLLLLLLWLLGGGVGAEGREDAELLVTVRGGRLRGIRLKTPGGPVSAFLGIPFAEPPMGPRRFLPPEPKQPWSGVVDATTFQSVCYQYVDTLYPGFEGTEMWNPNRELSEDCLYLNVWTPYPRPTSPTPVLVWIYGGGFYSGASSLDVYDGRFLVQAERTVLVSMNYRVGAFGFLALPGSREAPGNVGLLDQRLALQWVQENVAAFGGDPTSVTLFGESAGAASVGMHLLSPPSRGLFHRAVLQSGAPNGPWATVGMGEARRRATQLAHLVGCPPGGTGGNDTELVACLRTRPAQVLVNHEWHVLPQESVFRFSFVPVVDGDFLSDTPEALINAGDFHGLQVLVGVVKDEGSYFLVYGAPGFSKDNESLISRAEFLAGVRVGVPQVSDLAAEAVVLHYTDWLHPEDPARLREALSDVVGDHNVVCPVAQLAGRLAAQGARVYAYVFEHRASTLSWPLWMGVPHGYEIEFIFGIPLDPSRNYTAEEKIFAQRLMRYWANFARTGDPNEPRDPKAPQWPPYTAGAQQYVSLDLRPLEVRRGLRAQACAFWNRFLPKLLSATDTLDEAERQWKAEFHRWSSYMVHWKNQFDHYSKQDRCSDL
Chain of rat CYP2C12, Cyp2c12 (gene 25011) (P11510 whole entry, looked up): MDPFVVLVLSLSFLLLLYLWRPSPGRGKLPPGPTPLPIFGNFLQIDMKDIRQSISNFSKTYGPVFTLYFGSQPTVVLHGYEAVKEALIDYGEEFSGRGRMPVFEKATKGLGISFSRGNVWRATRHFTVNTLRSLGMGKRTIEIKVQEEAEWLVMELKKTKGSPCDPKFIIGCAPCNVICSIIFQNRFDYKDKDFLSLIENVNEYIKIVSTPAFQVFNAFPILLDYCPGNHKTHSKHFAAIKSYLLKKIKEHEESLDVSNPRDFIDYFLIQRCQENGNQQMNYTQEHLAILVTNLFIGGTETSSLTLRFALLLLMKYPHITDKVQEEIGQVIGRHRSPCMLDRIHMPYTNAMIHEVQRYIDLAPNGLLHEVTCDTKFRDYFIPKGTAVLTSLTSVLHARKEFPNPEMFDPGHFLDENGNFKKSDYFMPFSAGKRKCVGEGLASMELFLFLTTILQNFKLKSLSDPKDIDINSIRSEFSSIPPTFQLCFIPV
Chain of human Beta-secretase (BACE), BACE1 (gene 23621) (P56817 whole entry, looked up): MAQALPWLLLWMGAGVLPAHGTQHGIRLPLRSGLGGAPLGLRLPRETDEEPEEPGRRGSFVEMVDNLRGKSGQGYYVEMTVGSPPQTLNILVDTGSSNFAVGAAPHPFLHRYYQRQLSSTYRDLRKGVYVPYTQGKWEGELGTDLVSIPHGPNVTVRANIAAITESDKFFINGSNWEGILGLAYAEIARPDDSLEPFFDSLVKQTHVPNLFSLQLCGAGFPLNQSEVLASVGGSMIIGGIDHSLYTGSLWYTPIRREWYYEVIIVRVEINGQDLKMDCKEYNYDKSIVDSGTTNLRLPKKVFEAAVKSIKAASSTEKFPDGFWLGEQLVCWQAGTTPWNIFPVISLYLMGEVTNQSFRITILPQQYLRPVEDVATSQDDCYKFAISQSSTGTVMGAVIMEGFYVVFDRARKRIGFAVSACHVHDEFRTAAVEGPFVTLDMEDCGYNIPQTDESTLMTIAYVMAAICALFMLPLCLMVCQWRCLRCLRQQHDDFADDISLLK
Chain of human AKT serine/threonine Kinase 1 (AKT1), AKT1 (gene 207) (P31749 whole entry, looked up): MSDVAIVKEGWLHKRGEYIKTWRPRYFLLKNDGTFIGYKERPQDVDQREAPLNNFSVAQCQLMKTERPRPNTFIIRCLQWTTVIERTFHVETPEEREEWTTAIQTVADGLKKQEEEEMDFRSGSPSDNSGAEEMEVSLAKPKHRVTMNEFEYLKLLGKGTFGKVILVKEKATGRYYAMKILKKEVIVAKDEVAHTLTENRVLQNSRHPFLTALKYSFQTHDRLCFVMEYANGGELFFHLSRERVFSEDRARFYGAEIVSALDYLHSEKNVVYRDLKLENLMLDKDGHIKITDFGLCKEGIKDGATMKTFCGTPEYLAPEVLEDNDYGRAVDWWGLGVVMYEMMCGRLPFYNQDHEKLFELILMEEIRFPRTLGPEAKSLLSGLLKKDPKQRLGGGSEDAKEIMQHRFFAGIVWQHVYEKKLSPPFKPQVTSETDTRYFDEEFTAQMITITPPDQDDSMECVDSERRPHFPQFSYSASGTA
Chain of human Caspase 5 (CASP5), CASP5 (gene 838) (P51878 whole entry, looked up): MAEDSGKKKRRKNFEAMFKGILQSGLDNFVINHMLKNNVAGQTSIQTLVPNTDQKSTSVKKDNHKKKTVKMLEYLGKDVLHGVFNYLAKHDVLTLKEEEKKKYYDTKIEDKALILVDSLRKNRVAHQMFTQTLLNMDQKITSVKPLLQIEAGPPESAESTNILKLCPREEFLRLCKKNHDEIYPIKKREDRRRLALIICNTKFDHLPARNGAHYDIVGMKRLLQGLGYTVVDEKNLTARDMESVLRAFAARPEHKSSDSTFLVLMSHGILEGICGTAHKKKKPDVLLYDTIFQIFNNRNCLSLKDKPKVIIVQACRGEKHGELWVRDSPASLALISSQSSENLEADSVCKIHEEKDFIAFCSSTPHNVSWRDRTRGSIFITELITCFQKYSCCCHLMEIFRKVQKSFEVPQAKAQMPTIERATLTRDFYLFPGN
Chain of rat CYP2C11, Cyp2c11 (gene 29277) (P08683 whole entry, looked up): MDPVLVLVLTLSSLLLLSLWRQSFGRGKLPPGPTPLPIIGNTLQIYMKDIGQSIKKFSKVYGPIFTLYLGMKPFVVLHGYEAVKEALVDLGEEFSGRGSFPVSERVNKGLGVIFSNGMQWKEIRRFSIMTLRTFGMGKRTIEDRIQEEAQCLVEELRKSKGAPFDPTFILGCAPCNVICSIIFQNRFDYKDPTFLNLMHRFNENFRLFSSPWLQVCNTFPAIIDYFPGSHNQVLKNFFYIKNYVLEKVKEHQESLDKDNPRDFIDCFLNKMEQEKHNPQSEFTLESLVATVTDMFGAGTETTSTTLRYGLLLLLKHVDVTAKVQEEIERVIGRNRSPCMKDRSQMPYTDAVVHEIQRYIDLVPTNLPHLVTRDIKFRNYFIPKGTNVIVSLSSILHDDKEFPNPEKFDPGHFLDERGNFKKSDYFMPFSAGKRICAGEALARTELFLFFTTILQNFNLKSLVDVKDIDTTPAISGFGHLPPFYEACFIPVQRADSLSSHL

The first assay addresses rat CYP2A2, Cyp2a2 (gene 24895) (UniProt P15149). The experiment in a line: NVS_ADME_rCYP2A2: NovaScreen (NVS) CYP450-related Enzyme Activity (ADME) Assay for rat CYP2A2 (AID 2283116). A digest of the protocol: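 Cell-free recombinant rat CYP2A2 activity with fluorogenic substrate, fluorescence read 0.2 h after dosing. Chemicals screened at 10 uM in duplicate, hits then run in concentration-response up to 20 uM; signal loss versus acetonitrile baseline.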
Take `Clc1ccc(C2(Cn3cncn3)CC(Br)CO2)c(Cl)c1` (centres undefined): the half-maximal activity concentration (AC50) was 0.0829 µM (active).
Same read-out and setting: the value for `CC12CC1(C)C(=O)N(c1cc(Cl)cc(Cl)c1)C2=O` (centres undefined) was 4.98 µM (active).
Still for that read-out and setting: the value for `Fc1ccc(C2(Cn3cncn3)OC2c2ccccc2Cl)cc1` (centres undefined) was 0.353 µM (active).
On to `CC(C)C1CCC(Cc2ccc(Cl)cc2)C1(O)Cn1cncn1` (centres undefined), for which the AC50 was 0.106 µM (active).
On to `BrCCBr`, for which the call was inactive.
With `CC1(C)CCC(Cc2ccc(Cl)cc2)C1(O)Cn1cncn1` (centres undefined), the half-maximal activity concentration (AC50) was 0.0404 µM (active).

The next assay relates to rat CYP2B1, gene 24300. The assay can be described thus: NVS_ADME_rCYP2B1: NovaScreen (NVS) CYP450-related Enzyme Activity (ADME) Assay for rat CYP2B1 (AID 2283117). A digest of the protocol:
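Recombinant rat CYP2B1 with fluorogenic substrate, read at 0.75 h. Primary screen in duplicate at 10 uM; compounds meeting threshold (e.g., 30% inhibition) re-run in concentration-response up to 20 uM. Fitted against acetonitrile control.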
Take `Clc1ccc(C2(Cn3cncn3)CC(Br)CO2)c(Cl)c1` (centres undefined): the half-maximal activity concentration (AC50) is 41.1 nM (active).
The same measure, in the same setting: next, `Fc1ccc(C2(Cn3cncn3)OC2c2ccccc2Cl)cc1` (centres undefined): 3090 nM (active); `CC(C)C1CCC(Cc2ccc(Cl)cc2)C1(O)Cn1cncn1` (centres undefined): 2040 nM (active).
As for `O=C1C2(Cl)C3(Cl)C4(Cl)C(Cl)(Cl)C5(Cl)C3(Cl)C1(Cl)C5(Cl)C24Cl` (centres undefined), the AC50 is 1.61 µM (active) and 5.98 µM (active); the outcome was inactive.
On to `CC1(C)CCC(Cc2ccc(Cl)cc2)C1(O)Cn1cncn1` (centres undefined), for which the half-maximal activity concentration (AC50) is 385 nM (active).

The target in the next assay is rat CYP2C11, Cyp2c11 (gene 29277) (UniProt P08683). The assay can be described thus: NVS_ADME_rCYP2C11: NovaScreen (NVS) CYP450-related Enzyme Activity (ADME) Assay for rat CYP2C11 (AID 2283118). A digest of the protocol:
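Cell-free recombinant rat enzyme with fluorescent substrate; readout 0.33 h after dosing, loss of signal versus acetonitrile control. Initial duplicate single-point at 10 uM; actives rerun in concentration series.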
`Clc1ccc(C2(Cn3cncn3)CC(Br)CO2)c(Cl)c1` (centres undefined): the AC50 was 1.59 µM (active).
The same measure, in the same setting: the value for `Fc1ccc(C2(Cn3cncn3)OC2c2ccccc2Cl)cc1` (centres undefined) was 0.974 µM (active); that for `COP(=S)(OC)Oc1ccc(Sc2ccc(OP(=S)(OC)OC)cc2)cc1` was 8.46 µM (active).
The same measure, in the same setting: next, `O=C1C2(Cl)C3(Cl)C4(Cl)C(Cl)(Cl)C5(Cl)C3(Cl)C1(Cl)C5(Cl)C24Cl` (centres undefined): 193 nM (active) and 1.16 µM (active) and 250 nM (active).
Still for that read-out and setting: the value for `CC1(C)CCC(Cc2ccc(Cl)cc2)C1(O)Cn1cncn1` (centres undefined) was 0.121 µM (active).

The next assay concerns the target rat CYP2C12, Cyp2c12 (gene 25011) (UniProt P11510). The assay can be described thus: NVS_ADME_rCYP2C12: NovaScreen (NVS) CYP450-related Enzyme Activity (ADME) Assay for rat CYP2C12 (AID 2283119). A digest of the protocol: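 Cell-free recombinant rat CYP2C12 activity read by fluorescence 0.5 h after dosing; loss of signal versus acetonitrile control. Primary screen in duplicate at 10 uM; actives then run in concentration-response format.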
Regarding `Clc1ccc(C2(Cn3cncn3)CC(Br)CO2)c(Cl)c1` (centres undefined), the AC50 was 11 µM (active).
Still for that read-out and setting: the value for `CCOC(=O)Nc1cccc(OC(=O)Nc2ccccc2)c1` was 10 µM (active); that for `CC1(C)CCC(Cc2ccc(Cl)cc2)C1(O)Cn1cncn1` (centres undefined) was 5.15 µM (active).

Another assay has as its system rat CYP2C6, gene 293989. The experiment in a line: NVS_ADME_rCYP2C6: NovaScreen (NVS) CYP450-related Enzyme Activity (ADME) Assay for rat CYP2C6 (AID 2283120). A digest of the protocol: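 Cell-free recombinant rat CYP2C6 with fluorogenic substrate, read by fluorescence 1 h after dosing; acetonitrile as negative control. Primary screen at 10 uM in duplicate, actives then in concentration-response up to 20 uM.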
`Clc1ccc(C2(Cn3cncn3)CC(Br)CO2)c(Cl)c1` (centres undefined): the AC50 was 4.68 µM (active).
Same read-out and setting: next, `COP(=S)(OC)Oc1ccc(Sc2ccc(OP(=S)(OC)OC)cc2)cc1`: 2.96 µM (active); `O=C1C2(Cl)C3(Cl)C4(Cl)C(Cl)(Cl)C5(Cl)C3(Cl)C1(Cl)C5(Cl)C24Cl` (centres undefined): 7.93 µM (active) and 5.36 µM (active).

The target of another assay is rat CYP2C13, Cyp2c13 (gene 171521) (UniProt P20814). The assay can be described thus: NVS_ADME_rCYP2C13: NovaScreen (NVS) CYP450-related Enzyme Activity (ADME) Assay for rat CYP2C13 (AID 2283121). A digest of the protocol: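 Recombinant rat CYP2C13 with fluorogenic substrate, 0.75 h cell-free incubation; primary screen in duplicate at 10 uM, actives followed in concentration series. Fluorescence loss relative to acetonitrile control indicates inhibition.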
Chain of rat CYP2C13, Cyp2c13 (gene 171521) (P20814 whole entry, looked up): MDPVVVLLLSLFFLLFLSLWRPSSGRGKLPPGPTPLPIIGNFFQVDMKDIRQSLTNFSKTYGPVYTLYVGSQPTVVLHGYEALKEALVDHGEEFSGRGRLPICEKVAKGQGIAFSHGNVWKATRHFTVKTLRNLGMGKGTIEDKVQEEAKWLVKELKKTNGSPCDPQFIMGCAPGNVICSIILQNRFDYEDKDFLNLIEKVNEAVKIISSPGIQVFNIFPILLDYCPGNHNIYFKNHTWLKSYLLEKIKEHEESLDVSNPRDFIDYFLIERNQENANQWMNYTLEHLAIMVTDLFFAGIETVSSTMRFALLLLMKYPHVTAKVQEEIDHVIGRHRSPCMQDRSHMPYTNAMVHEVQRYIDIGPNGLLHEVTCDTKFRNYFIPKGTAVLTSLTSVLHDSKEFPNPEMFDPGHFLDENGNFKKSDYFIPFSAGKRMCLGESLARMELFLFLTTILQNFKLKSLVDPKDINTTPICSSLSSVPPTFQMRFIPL
As to `Clc1ccc(C2(Cn3cncn3)CC(Br)CO2)c(Cl)c1` (centres undefined), the AC50 is 1.87 µM (active).
For `Fc1ccc(C2(Cn3cncn3)OC2c2ccccc2Cl)cc1` (centres undefined), the AC50 was 0.377 µM (active).
The same measure, in the same setting: the value for `CCOC(=O)Nc1cccc(OC(=O)Nc2ccccc2)c1` was 10.4 µM (active); that for `CC1(C)CCC(Cc2ccc(Cl)cc2)C1(O)Cn1cncn1` (centres undefined) was 1.17 µM (active).

Another assay has as its system rat CYP3A1, gene 25642. The experiment in a line: NVS_ADME_rCYP3A1: NovaScreen (NVS) CYP450-related Enzyme Activity (ADME) Assay for rat CYP3A1 (AID 2283126). A digest of the protocol: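 Cell-free recombinant CYP assay with fluorescent substrate, read 0.5 h after dosing. Screened at 10 uM in duplicate, hits at up to 20 uM in concentration-response; loss of signal versus acetonitrile baseline.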
Take `Clc1ccc(C2(Cn3cncn3)CC(Br)CO2)c(Cl)c1` (centres undefined): the half-maximal activity concentration (AC50) was 721 nM (active).
Same read-out and setting: next, `COP(=S)(OC)Oc1ccc(Sc2ccc(OP(=S)(OC)OC)cc2)cc1`: 9920 nM (active); `O=C1C2(Cl)C3(Cl)C4(Cl)C(Cl)(Cl)C5(Cl)C3(Cl)C1(Cl)C5(Cl)C24Cl` (centres undefined): 6.55 µM (active) and 3.69 µM (active).

The target of a further assay is human Acetylcholinesterase (AChE), ACHE (gene 43) (UniProt P22303). The assay can be described thus: NVS_ENZ_hAChE: NovaScreen (NVS) Enzymatic Assay for human Acetylcholinesterase (AChE) (AID 2283129). A digest of the protocol:
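Cell-free colorimetric enzyme-activity assay; compounds read 0.33 hour after dosing, loss of signal vs DMSO baseline. Primary screen in duplicate at 25 uM single concentration, with active compounds retested in concentration series.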
For `CCN1CCC2(CC1)COc1cc3c(cc12)N(C(=O)c1ccc(-c2ccc(-c4nnc(C)o4)cc2C)cc1)CC3`, the AC50 is 4.69 µM (active).
Take `CC(C)(C)c1cc(O)ccc1O`: the result was inactive.
Turning to `COc1cc(-c2ccc(N)c(OC)c2)ccc1N`, the concentration at half-maximal activity (AC50) was 13.8 µM (active).
The same measure, in the same setting: next, `CC(=O)[O][Hg][c]1ccccc1`: 40 µM (active).
As for `Oc1cccc2cccnc12`, the call was inactive.

Another assay has as its target human Caspase 5 (CASP5), CASP5 (gene 838) (UniProt P51878). The assay can be described thus: NVS_ENZ_hCASP5: NovaScreen (NVS) Enzymatic Assay for human Caspase 5 (CASP5) (AID 2283137). Put shortly:
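Recombinant E. coli-expressed human caspase 5 in a cell-free enzyme assay; fluorescence intensity read 2 hours after chemical dosing. Single-concentration duplicate screen at 25 uM, then concentration-response up to 50 uM for hits; DMSO negative control.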
In the case of `Cn1sc(Cl)cc1=O`, the result was inactive.
Still for that read-out and setting: next, `CCCCCCCCc1ccc(O)cc1`: “inactive”.
With `O=[N+]([O-])c1ccc2c3c(cccc13)CC2`, the AC50 is 25 µM (active).
On the same count and under the same terms, next, `Nc1cccc2ccccc12`: 45.2 µM (active); `CC(=O)[O][Hg][c]1ccccc1`: 1.8 µM (active).
`O=C1C2(Cl)C3(Cl)C4(Cl)C(Cl)(Cl)C5(Cl)C3(Cl)C1(Cl)C5(Cl)C24Cl` (centres undefined): the outcome was inactive.
Consider `O=C(O)C(F)(F)C(F)(F)C(F)(F)C(F)(F)C(F)(F)C(F)(F)C(F)(F)C(F)(F)C(F)(F)C(F)(F)F`, for which the AC50 was 3.6 µM (active).
Same read-out and setting: next, `Nc1ncc([N+](=O)[O-])s1`: 9.06 µM (active).

A further assay has as its target human AKT serine/threonine Kinase 1 (AKT1), AKT1 (gene 207) (UniProt P31749). The experiment in a line: NVS_ENZ_hAKT1: NovaScreen (NVS) Enzymatic Assay for human AKT serine/threonine Kinase 1 (AKT1) (AID 2283138). Put shortly: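 Cell-free recombinant enzyme with substrate; activity read by fluorescence intensity after electrophoretic mobility shift separating substrate from product, 1 h after dosing. Single-concentration duplicates at 25 uM, then singleton concentration-response up to 50 uM; loss of signal versus DMSO.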
Regarding `CCOP(=S)(OCC)SCSP(=S)(OCC)OCC`, the compound was called inactive.
Consider `CCC(=O)C(CC(C)N(C)C)(c1ccccc1)c1ccccc1` (centres undefined), for which the compound was classed as inactive.
Still for that read-out and setting: the value for `C=CC(=O)OCCCCCC(C)C` was “inactive”.
`ClC1(Cl)C2(Cl)C3(Cl)C4(Cl)C(Cl)(Cl)C5(Cl)C3(Cl)C1(Cl)C5(Cl)C24Cl` (centres undefined): the compound was classed as inactive.
Regarding `O=C(O)C(F)(F)C(F)(F)C(F)(F)C(F)(F)C(F)(F)C(F)(F)C(F)(F)C(F)(F)C(F)(F)C(F)(F)F`, the half-maximal activity concentration (AC50) is 1.59 µM (active).

Another assay has as its target human Beta-secretase (BACE), BACE1 (gene 23621) (UniProt P56817). The assay can be described thus: NVS_ENZ_hBACE: NovaScreen (NVS) Enzymatic Assay for human Beta-secretase (BACE) (AID 2283140).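 Note: hits are inhibitors that reduce fluorescent substrate signal versus DMSO.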 A digest of the protocol:
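Cell-free fluorescence-intensity assay of recombinant BACE1 expressed in SF9 cells, read 1 hour after dosing. Loss of signal indicates reduced protease activity, fitted relative to DMSO negative control. Primary screen at 25 uM in duplicate; actives followed in concentration series.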
As to `CCN1CCC2(CC1)COc1cc3c(cc12)N(C(=O)c1ccc(-c2ccc(-c4nnc(C)o4)cc2C)cc1)CC3`, the concentration at half-maximal activity (AC50) was 28.3 µM (active).
As for `Cn1sc(Cl)cc1=O`, the compound was called inactive.
`CC(C)CCCCCCOC(=O)c1ccccc1C(=O)OCCCCCCC(C)C`: the half-maximal activity concentration (AC50) is 8.09 µM (active).
The same measure, in the same setting: the value for `O=C(O)C(F)(F)C(F)(F)C(F)(F)C(F)(F)C(F)(F)C(F)(F)F` was 18.6 µM (active); that for `COc1cc2c(cc1OC)[C@@]13CCN4CC5=CCO[C@H]6CC(=O)N2[C@H]1[C@H]6[C@H]5C[C@H]43` was 6.44 µM (active).
With `O=C(Nc1ccc2[nH]ccc2c1)c1cc2cc(F)ccc2n1Cc1cccc(F)c1`, the call was inactive.
With `COc1cc(-c2ccc(N)c(OC)c2)ccc1N`, the concentration at half-maximal activity (AC50) is 16.4 µM (active).
On the same count and under the same terms, the value for `C=C(C)C(=O)[O][Sn]([CH2]CCC)([CH2]CCC)[CH2]CCC` was 8.77 µM (active).
On the same count and under the same terms, the value for `COP(=S)(OC)Oc1ccc(Sc2ccc(OP(=S)(OC)OC)cc2)cc1` was 2.51 µM (active).
In the case of `O=C1C2(Cl)C3(Cl)C4(Cl)C(Cl)(Cl)C5(Cl)C3(Cl)C1(Cl)C5(Cl)C24Cl` (centres undefined), the call was inactive.
With `O=C(O)C(F)(F)C(F)(F)C(F)(F)C(F)(F)C(F)(F)C(F)(F)C(F)(F)C(F)(F)C(F)(F)C(F)(F)F`, the concentration at half-maximal activity (AC50) is 1.51 µM (active).
